Measured values as given in PubChem BioAssay (EPA / NIEHS).
Records with an inconclusive call do not appear. Active and inactive are the calls of the source. Rule for the calls: active = hit-call score of the fitted dose curve at least 0.9, where 1 is the maximum; inconclusive = response in the unintended direction; inactive = score below 0.9.

What follows are compounds tested against human Vitamin D Receptor (VDR), VDR (gene 7421) (UniProt P11473) (assay: ATG_VDR_TRANS: Attagene TRANS-FACTORIAL HepG2 Assay for human Vitamin D Receptor (VDR) (AID 2283022)).
Description: ATG_TRANS is a cell-based, multiplexed-readout assay that uses HepG2, a human liver cell line, with measurements taken at 24 hours after chemical dosing in a 24-well plate.ATG_VDR_TRANS is one of 30 assay component(s) measured or calculated from the ATG_TRANS assay. It is designed to make measurements of mRNA induction, a form of inducible reporter, as detected with fluorescence intensity signals by Reverse transcription polymerase chain reaction (RT-PCR) and Capillary electrophoresis technology.Data from the assay component ATG_VDR_TRANS was analyzed into 1 assay endpoint. This assay endpoint, ATG_VDR_TRANS, was analyzed in the positive analysis fitting direction relative to DMSO as the negative control and baseline of activity. Using a type of inducible reporter, measures of mRNA for gain-of-signal activity can be used to understand the reporter gene at the transcription factor-level as they relate to the gene VDR. Furthermore, this assay endpoint can be referred to as a primary readout, because this assay has produced multiple assay endpoints where this one serves a reporter gene function. To generalize the intended target to other relatable targets, this assay endpoint is annotated to the nuclear receptor intended target family, where the subfamily is non-steroidal.
Human liver HepG2 cells are transiently transfected with multiple reporter transcription units (MRTUs) in 6-well plates using FuGene 6 reagent (Roche; 3 ml FuGene/1 mg DNA). The MRTU constructs are regulated by a cis-regulating element (promoter). […] A major difference between the CIS and TRANS system is that in CIS activities of endogenous TFs are measured, whereas the TRANS assay evaluates changes in activities of exogenous, chimeric NR-Gal4 proteins. […] At the end of 24 hour incubation, total RNA was isolated using TriZol reagent (Invitrogen). The isolated RNA is then reverse-transcribed using oligo(dT) primer and Mo-MLV reverse transcriptase (Invitrogen) with DNAse I (Ambion) treatment for 30 min. The one-tenth of the produced cDNA was amplified by PCR using Taq DNA polymerase (Invitrogen) and two reporter sequence-specific primers. The PCR products were fluorescently labeled by primer extension with 6-arboxyfluorescein (6-FAM) 5'-labeled reporter sequence-specific primer (2 min at 95 C, 20 s at 68 C and 10 min at 72 C) and these products were digested with 5U of HpaI (New England Biolabs) for 2h at 37 C. The fragments were purified using Qiaquick PCR columns (Qiagen), analyzed on an ABI 3130xL genetic analyzer (Applied Biosystems) with peak positions identified by using a set of X-rhodamine (ROX)-labeled MapMarker1000 molecular weight standards (BioVentures). The raw capillary electrophoresis data was processed using Attagraph software (Attagene).

Chain of human Vitamin D Receptor (VDR), VDR (gene 7421) (P11473 whole entry, looked up): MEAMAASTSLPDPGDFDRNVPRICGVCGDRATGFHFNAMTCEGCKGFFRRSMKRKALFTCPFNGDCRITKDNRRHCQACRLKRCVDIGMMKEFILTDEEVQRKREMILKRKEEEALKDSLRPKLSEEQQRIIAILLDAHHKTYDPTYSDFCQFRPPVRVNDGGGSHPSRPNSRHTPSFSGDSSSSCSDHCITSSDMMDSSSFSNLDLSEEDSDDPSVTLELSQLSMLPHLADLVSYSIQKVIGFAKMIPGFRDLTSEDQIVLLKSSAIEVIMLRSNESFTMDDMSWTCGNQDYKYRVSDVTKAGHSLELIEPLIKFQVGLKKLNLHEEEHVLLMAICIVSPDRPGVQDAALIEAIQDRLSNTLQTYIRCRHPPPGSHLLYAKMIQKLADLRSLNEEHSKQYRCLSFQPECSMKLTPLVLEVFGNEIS

SMILES	outcome	AC50
Nc1ncn([C@@H]2O[C@H](CO)[C@@H](O)[C@H]2O)c(=O)n1	inactive	–
CC1(C)S[C@@H]2[C@H](NC(=O)COc3ccccc3)C(=O)N2[C@H]1C(=O)O	inactive	–
CCOc1ccc(N)c([N+](=O)[O-])c1	inactive	–
CC=CCO	inactive	–
c1ccc(-c2ccccn2)nc1	inactive	–
CCOc1nc(F)cc2nc(S(=O)(=O)Nc3c(Cl)cccc3C(=O)OC)nn12	inactive	–
COC(=O)c1sccc1S(N)(=O)=O	inactive	–
CCCCCCCCCCC=CC#N	inactive	–
CCCCCC(C)O (stereo not given)	inactive	–
FC(F)(F)C(=NOCC1OCCO1)c1ccc(Cl)cc1	inactive	–
C=CC(C)(C)C	inactive	–
O=C(O)c1cc2ccccc2nc1C(=O)O	inactive	–
O=C1CCCC(=O)O1	inactive	–
O=P(O)(O)Oc1ccccc1	inactive	–
CCC(C)C=O (stereo not given)	inactive	–
CCCCC(CC)COC(=O)c1ccccc1 (stereo not given)	inactive	–
Cc1ccc2oc(=O)ccc2c1	inactive	–
CCCCCCC1(C)CCC(=O)O1 (stereo not given)	inactive	–
NCCCN1CCN(CCCN)CC1	inactive	–
CCOC(=O)NNc1nncc2ccccc12	inactive	–

SMILES	outcome	AC50
O=C(O)CCCC[C@@H]1SC[C@@H]2NC(=O)N[C@@H]21	inactive	–
CC(=O)OCC(C)OC(C)=O (stereo not given)	inactive	–
C=CC(C)(CCC=C(C)C)OC(=O)C(C)C (stereo not given)	inactive	–
Cc1cccc(C(=O)O)c1	inactive	–
CC(=O)Nc1ccc2c(c1)Cc1cc(NC(C)=O)ccc1-2	inactive	–
OC1CCCC1	inactive	–
CCC(C)(C)C1CCCCC1OC(C)=O (stereo not given)	inactive	–
CCCCCCOc1cc(C)c(O)c(C)c1C	inactive	–
O=C1CCCCCN1SSN1CCCCCC1=O	inactive	–
O=C(O)CC(C(=O)O)C(CC(=O)O)C(=O)O (stereo not given)	inactive	–
CCc1nccnc1C	inactive	–
CCCCCc1ccc(Cl)cc1	inactive	–
CN(C)c1ccc(N=Nc2ccccc2C(=O)O)cc1	inactive	–
CCC(Cc1ccccc1)(C(=O)c1ccc(N2CCOCC2)cc1)N(C)C (stereo not given)	inactive	–
CC(=O)CC(N)=O	inactive	–
c1cc(C(c2ccc(OCC3CO3)cc2)C(c2ccc(OCC3CO3)cc2)c2ccc(OCC3CO3)cc2)ccc1OCC1CO1 (stereo not given)	inactive	–
Nc1ccc2cc3ccccc3cc2c1	inactive	–
Cc1cc(C)c(C(=O)O)c(C)c1	inactive	–
Cc1ccc(N)c([N+](=O)[O-])c1	inactive	–
CN(C)c1ccc(C(=N)c2ccc(N(C)C)cc2)cc1	–	156 µM (active)
